{"source": "paper PMC7862700", "about": "“An all-to-all approach to the identification of sequence-specific readers for epigenetic DNA modifications on cytosine”", "test_in_all_cases": "DAPPL (digital affinity profiling via proximity ligation, sequencing); 10 mM Tris-HCl pH 7.5, 50 mM NaCl, 1 mM DTT, 4% glycerol, room temperature, 30 min; GST-TFs on glutathione beads, 16-mer random dsDNA library, 0.1% formaldehyde crosslink after washing; high values mean tight binding", "key": {"[1]": {"target": "T1, FLI1 (Homo sapiens, UniProt Q01543 1-452)", "T1 sequence": "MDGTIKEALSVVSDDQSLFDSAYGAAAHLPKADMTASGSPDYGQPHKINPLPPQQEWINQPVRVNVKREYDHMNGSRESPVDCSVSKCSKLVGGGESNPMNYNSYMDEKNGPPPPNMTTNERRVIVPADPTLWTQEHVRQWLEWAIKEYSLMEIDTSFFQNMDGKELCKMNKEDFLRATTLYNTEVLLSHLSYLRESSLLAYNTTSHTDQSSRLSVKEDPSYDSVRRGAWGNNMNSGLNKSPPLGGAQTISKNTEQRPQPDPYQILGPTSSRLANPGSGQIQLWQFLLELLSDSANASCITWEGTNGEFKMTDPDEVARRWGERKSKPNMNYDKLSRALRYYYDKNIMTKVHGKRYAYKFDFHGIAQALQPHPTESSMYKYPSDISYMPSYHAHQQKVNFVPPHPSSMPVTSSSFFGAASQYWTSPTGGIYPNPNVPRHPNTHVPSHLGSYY", "conditions": "protein: recombinant; tags: N-terminal GST; dsDNA, one strand shown", "outline": "(§1)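 The binding signal reported is, for every hexamer, its read frequency for a factor over its read frequency for the tag-only sample. Reads came from pools of yeast-expressed, GST-fused human transcription factors on glutathione beads, barcoded with DNA and mixed with that sample, which were incubated with 200 nmole of a random double-stranded 16-mer DNA library in Tris/NaCl/DTT/glycerol buffer at room temperature for 30 min. After washing, the pools were crosslinked with 0.1% formaldehyde, proximity-ligated with BsaI/T4 ligase for 1 h at 37 °C, PCR-amplified and sequenced on an Illumina NextSeq500.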"}, "[2]": {"target": "T2, ELK1 (Homo sapiens, UniProt P19419 1-428)", "T2 sequence": "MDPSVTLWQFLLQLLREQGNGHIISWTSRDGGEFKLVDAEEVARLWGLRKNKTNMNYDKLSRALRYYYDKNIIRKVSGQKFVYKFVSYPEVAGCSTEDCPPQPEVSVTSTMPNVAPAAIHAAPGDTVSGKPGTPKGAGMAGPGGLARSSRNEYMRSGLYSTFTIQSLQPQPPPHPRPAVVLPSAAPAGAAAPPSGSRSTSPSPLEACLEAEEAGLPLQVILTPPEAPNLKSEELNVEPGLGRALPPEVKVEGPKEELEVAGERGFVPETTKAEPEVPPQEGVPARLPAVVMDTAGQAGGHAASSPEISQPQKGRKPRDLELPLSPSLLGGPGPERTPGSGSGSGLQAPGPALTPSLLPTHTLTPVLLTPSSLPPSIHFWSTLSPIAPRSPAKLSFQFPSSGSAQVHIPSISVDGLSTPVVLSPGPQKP", "conditions": "protein: recombinant; tags: N-terminal GST; dsDNA, one strand shown", "outline": "as §1"}, "[3]": {"target": "T3, GABPA (Homo sapiens, UniProt Q06546 1-454)", "T3 sequence": "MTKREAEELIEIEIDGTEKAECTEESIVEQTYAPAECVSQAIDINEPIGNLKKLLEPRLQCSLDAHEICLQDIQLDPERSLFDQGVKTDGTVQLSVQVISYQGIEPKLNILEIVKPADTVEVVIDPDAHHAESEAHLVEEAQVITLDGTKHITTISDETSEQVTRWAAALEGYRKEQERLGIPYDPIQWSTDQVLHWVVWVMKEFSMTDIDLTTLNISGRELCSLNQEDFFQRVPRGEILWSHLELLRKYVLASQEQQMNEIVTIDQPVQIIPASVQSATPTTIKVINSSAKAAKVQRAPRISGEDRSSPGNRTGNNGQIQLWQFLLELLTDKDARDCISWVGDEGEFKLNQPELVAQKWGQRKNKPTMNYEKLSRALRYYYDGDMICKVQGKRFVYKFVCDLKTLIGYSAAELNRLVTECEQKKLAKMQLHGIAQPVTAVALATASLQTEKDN", "conditions": "protein: recombinant; tags: N-terminal GST; dsDNA, one strand shown", "outline": "as §1"}, "[4]": {"target": "T4, ERG (Homo sapiens, UniProt P11308 1-479)", "T4 sequence": "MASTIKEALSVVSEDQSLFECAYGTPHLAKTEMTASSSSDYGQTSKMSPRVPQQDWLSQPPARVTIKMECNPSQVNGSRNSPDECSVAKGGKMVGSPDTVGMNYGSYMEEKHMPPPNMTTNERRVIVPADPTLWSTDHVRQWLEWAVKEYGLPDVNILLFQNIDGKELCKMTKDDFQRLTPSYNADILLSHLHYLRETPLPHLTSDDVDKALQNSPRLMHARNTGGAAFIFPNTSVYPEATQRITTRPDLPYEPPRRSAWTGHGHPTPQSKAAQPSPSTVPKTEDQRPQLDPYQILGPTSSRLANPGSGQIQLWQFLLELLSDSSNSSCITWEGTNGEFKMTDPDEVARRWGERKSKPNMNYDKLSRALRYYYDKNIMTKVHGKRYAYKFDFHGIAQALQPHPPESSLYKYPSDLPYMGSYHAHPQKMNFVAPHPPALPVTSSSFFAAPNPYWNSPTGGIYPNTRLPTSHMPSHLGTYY", "conditions": "protein: recombinant; tags: N-terminal GST; dsDNA, one strand shown", "outline": "as §1"}, "[5]": {"target": "ELF1 (Homo sapiens, UniProt P32519 1-619)", "sequence (P32519 whole entry)": "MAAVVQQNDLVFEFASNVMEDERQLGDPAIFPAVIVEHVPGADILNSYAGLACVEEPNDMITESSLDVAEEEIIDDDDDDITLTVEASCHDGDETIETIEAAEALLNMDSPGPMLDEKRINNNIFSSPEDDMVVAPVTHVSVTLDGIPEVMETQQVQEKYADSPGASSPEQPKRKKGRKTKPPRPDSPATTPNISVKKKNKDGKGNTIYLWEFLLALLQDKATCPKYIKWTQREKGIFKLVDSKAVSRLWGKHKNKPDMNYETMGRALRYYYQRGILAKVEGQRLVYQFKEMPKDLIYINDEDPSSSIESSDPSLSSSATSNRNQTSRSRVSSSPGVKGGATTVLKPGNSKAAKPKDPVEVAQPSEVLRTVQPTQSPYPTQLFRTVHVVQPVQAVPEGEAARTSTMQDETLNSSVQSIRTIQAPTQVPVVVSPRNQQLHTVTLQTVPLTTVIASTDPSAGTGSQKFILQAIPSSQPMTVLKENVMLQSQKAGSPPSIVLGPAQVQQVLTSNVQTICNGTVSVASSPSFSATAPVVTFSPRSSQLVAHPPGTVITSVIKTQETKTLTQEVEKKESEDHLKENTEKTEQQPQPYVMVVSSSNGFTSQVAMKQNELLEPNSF", "conditions": "protein: recombinant; tags: N-terminal GST; dsDNA, one strand shown", "outline": "as §1"}, "[6]": {"target": "T5, EHF (Homo sapiens, UniProt Q9NZC4 1-300)", "T5 sequence": "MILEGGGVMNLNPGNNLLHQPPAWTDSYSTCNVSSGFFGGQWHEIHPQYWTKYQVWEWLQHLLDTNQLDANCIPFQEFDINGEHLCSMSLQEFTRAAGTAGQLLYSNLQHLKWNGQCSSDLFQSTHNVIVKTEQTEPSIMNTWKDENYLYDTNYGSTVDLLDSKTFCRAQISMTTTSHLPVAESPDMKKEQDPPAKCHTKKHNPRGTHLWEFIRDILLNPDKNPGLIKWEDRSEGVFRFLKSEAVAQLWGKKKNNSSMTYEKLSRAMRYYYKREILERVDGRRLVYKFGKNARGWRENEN", "conditions": "protein: recombinant; tags: N-terminal GST; dsDNA, one strand shown", "outline": "as §1"}, "[7]": {"target": "SPI1 (Homo sapiens, UniProt P17947 1-270)", "conditions": "protein: recombinant; tags: N-terminal GST; dsDNA, one strand shown", "outline": "as §1"}, "[8]": {"target": "SPIB (Homo sapiens, UniProt Q01892 1-262)", "sequence (Q01892 whole entry)": "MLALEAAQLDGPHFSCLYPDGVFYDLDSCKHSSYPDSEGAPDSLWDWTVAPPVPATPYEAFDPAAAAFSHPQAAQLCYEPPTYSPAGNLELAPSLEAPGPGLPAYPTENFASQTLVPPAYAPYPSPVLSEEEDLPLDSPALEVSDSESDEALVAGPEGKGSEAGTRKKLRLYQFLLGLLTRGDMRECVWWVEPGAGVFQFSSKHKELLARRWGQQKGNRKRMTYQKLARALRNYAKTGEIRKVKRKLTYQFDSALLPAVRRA", "conditions": "protein: recombinant; tags: N-terminal GST; dsDNA, one strand shown", "outline": "as §1"}, "[9]": {"target": "T6, ELK3 (Homo sapiens, UniProt P41970 1-407)", "T6 sequence": "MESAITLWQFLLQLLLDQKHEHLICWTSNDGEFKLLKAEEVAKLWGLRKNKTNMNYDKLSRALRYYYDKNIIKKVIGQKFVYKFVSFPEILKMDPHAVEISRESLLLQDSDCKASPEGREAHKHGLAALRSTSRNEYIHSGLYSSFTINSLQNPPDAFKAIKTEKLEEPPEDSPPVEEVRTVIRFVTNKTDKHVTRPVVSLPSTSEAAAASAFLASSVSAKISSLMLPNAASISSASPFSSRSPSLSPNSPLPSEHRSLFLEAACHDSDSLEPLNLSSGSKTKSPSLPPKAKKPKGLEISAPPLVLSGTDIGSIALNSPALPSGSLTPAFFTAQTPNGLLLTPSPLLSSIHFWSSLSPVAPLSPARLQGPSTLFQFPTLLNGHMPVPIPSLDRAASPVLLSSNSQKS", "conditions": "protein: recombinant; tags: N-terminal GST; dsDNA, one strand shown", "outline": "as §1"}, "[10]": {"target": "T7, FEV (Homo sapiens, UniProt Q99581 1-238)", "T7 sequence": "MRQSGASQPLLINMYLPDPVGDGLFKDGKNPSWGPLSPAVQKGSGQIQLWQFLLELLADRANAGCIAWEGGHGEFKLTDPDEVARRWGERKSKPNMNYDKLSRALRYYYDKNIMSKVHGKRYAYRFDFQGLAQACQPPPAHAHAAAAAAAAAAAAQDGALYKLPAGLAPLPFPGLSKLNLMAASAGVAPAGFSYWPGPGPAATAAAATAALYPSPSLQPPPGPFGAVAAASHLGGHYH", "conditions": "protein: recombinant; tags: N-terminal GST; dsDNA, one strand shown", "outline": "as §1"}, "[11]": {"target": "ETV5 (Homo sapiens, UniProt P41161 1-510)", "sequence (P41161 whole entry)": "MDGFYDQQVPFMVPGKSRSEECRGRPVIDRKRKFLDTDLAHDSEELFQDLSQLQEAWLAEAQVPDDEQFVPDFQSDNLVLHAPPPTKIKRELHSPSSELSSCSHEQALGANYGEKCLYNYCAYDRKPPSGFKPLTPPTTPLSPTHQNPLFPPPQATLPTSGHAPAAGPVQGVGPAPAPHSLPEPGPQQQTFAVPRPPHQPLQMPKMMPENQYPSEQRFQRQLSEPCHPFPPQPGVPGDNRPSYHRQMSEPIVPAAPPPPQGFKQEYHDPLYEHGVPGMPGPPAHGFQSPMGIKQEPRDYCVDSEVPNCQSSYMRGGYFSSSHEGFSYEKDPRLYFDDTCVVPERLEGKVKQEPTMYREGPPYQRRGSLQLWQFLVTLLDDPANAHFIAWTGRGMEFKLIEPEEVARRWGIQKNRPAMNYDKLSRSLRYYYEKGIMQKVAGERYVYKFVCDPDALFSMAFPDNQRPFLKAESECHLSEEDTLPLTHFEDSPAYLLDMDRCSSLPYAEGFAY", "conditions": "protein: recombinant; tags: N-terminal GST; dsDNA, one strand shown", "outline": "as §1"}, "[12]": {"target": "HSF1 (Homo sapiens, UniProt Q00613 1-529)", "sequence (Q00613 whole entry)": "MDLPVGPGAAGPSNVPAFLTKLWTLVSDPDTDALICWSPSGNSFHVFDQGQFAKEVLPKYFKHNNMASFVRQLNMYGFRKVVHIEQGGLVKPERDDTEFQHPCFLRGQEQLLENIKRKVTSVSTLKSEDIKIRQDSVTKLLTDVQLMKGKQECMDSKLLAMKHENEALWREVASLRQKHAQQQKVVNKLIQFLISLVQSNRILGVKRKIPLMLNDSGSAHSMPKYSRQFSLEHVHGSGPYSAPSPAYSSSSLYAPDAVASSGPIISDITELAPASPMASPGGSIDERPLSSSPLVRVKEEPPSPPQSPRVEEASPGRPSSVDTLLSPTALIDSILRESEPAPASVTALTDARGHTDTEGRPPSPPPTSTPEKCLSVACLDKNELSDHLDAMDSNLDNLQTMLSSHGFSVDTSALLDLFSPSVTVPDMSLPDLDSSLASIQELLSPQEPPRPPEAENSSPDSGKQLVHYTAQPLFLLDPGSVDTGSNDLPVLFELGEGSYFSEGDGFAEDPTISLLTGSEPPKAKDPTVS", "conditions": "protein: recombinant; tags: N-terminal GST; chain copies: 3; dsDNA, one strand shown", "outline": "as §1"}, "[13]": {"target": "ELF4 (Homo sapiens, UniProt Q99607 1-663)", "sequence (Q99607 whole entry)": "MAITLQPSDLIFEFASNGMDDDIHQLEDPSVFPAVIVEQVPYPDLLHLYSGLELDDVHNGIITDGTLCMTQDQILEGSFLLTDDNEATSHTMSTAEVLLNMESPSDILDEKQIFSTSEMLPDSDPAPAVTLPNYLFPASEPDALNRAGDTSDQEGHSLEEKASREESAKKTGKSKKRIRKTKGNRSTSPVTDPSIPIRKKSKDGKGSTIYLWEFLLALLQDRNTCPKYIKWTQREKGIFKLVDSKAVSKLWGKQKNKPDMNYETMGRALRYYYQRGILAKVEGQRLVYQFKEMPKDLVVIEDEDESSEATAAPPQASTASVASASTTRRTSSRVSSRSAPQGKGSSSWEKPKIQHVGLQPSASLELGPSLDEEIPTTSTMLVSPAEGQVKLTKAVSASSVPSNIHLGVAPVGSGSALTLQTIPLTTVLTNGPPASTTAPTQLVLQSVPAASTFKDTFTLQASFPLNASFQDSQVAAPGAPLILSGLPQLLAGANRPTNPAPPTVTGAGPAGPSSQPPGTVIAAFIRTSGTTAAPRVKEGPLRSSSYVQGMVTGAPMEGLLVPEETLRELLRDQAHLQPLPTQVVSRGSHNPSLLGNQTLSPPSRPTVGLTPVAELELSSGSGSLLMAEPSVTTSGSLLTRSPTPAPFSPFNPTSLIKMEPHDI", "conditions": "protein: recombinant; tags: N-terminal GST; dsDNA, one strand shown", "outline": "as §1"}, "[14]": {"target": "T8, ELK4 (Homo sapiens, UniProt P28324-2 1-405)", "T8 sequence": "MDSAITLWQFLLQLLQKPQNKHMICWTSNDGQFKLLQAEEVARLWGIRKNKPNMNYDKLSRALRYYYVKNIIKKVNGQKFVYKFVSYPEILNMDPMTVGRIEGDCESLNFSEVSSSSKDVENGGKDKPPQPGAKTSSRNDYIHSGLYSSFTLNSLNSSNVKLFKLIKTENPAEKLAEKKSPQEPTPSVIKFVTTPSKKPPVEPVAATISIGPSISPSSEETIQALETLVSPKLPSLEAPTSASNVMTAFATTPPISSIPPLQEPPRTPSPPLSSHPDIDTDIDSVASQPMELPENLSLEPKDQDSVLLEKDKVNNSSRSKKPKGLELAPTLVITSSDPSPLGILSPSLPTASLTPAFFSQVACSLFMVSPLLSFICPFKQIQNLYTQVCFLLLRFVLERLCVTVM", "conditions": "protein: recombinant; tags: N-terminal GST; dsDNA, one strand shown", "outline": "as §1"}, "[15]": {"target": "T9, ETV2 (Homo sapiens, UniProt O00321 1-342)", "T9 sequence": "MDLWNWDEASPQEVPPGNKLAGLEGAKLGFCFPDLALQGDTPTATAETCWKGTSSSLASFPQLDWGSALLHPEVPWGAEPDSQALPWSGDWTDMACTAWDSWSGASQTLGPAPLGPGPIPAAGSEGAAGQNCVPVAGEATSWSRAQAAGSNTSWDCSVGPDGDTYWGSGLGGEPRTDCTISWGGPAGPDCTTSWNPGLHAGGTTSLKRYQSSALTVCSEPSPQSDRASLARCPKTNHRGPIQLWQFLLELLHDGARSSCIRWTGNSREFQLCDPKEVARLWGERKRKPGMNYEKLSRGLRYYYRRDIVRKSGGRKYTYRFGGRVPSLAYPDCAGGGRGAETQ", "conditions": "protein: recombinant; tags: N-terminal GST; dsDNA, one strand shown", "outline": "as §1"}, "[16]": {"target": "T10, ELF3 (Homo sapiens, UniProt P78545 1-371)", "T10 sequence": "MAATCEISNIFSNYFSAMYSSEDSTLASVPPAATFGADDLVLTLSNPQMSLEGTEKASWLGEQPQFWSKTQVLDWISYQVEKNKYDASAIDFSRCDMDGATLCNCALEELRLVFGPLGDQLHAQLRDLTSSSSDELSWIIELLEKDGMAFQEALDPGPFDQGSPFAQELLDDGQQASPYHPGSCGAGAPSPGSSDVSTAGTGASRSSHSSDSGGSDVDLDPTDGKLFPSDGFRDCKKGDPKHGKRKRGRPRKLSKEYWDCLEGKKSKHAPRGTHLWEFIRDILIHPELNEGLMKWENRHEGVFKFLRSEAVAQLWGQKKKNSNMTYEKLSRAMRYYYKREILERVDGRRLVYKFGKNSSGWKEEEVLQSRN", "conditions": "protein: recombinant; tags: N-terminal GST; dsDNA, one strand shown", "outline": "as §1"}, "[17]": {"target": "ETV1 (Homo sapiens, UniProt P50549 1-477)", "sequence (P50549 whole entry)": "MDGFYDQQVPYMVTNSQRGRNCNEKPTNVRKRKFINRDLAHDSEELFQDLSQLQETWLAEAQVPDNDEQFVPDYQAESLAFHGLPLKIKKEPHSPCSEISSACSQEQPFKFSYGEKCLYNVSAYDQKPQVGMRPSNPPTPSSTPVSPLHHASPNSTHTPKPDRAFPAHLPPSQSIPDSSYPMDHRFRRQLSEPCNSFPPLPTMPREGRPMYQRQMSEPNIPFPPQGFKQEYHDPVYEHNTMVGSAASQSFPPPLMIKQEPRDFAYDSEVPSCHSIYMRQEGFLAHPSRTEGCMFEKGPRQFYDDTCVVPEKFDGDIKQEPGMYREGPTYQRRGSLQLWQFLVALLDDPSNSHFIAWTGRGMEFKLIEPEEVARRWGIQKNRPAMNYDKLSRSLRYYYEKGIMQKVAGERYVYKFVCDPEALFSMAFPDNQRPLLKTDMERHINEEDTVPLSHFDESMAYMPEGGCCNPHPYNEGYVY", "conditions": "protein: recombinant; tags: N-terminal GST; dsDNA, one strand shown", "outline": "as §1"}}, "data": [{"sequence": "CTGGCC", "values": [{"measurement": "binding signal", "setting": "[1]", "result": "1.22 fold enrichment (6-mer frequency, TF over GST control)"}, {"measurement": "binding signal", "setting": "[2]", "result": "1.13 fold enrichment (6-mer frequency, TF over GST control)"}, {"measurement": "binding signal", "setting": "[3]", "result": "1.19 fold enrichment (6-mer frequency, TF over GST control)"}, {"measurement": "binding signal", "setting": "[4]", "result": "1.29 fold enrichment (6-mer frequency, TF over GST control)"}, {"measurement": "binding signal", "setting": "[5]", "result": "1.23 fold enrichment (6-mer frequency, TF over GST control)"}, {"measurement": "binding signal", "setting": "[6]", "result": "1.13 fold enrichment (6-mer frequency, TF over GST control)"}, {"measurement": "binding signal", "setting": "[7]", "result": "1.28 fold enrichment (6-mer frequency, TF over GST control)"}, {"measurement": "binding signal", "setting": "[8]", "result": "1.18 fold enrichment (6-mer frequency, TF over GST control)"}, {"measurement": "binding signal", "setting": "[9]", "result": "1.06 fold enrichment (6-mer frequency, TF over GST control)"}, {"measurement": "binding signal", "setting": "[10]", "result": "1.13 fold enrichment (6-mer frequency, TF over GST control)"}, {"measurement": "binding signal", "setting": "[11]", "result": "1.19 fold enrichment (6-mer frequency, TF over GST control)"}, {"measurement": "binding signal", "setting": "[12]", "result": "1.01 fold enrichment (6-mer frequency, TF over GST control)"}, {"measurement": "binding signal", "setting": "[13]", "result": "1.2 fold enrichment (6-mer frequency, TF over GST control)"}, {"measurement": "binding signal", "setting": "[14]", "result": "1.35 fold enrichment (6-mer frequency, TF over GST control)"}, {"measurement": "binding signal", "setting": "[15]", "result": "1.04 fold enrichment (6-mer frequency, TF over GST control)"}, {"measurement": "binding signal", "setting": "[16]", "result": "1 fold enrichment (6-mer frequency, TF over GST control)"}, {"measurement": "binding signal", "setting": "[17]", "result": "1.15 fold enrichment (6-mer frequency, TF over GST control)"}]}]}
